Experimental data: PubChem BioAssay (EPA / NIEHS)
Active and inactive are the calls of the source. The calls were made as follows: active = hit-call score of the fitted dose curve at least 0.9, where 1 is the maximum; inactive = score below 0.9.

Assays:
Conditions in all cases: mRNA level, 48 h; actives raise or lower the signal
CYP2E1 (gene 1571) = assay: LTEA_HepaRG_CYP2E1: Life Technologies and Expression Analysis (LTEA) Assay for CYP2E1 using HepaRG (AID 2283485)
Procedure, shortened: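 Human liver line HepaRG, plated 48 h, then serum-free induction medium + chemical x 48 h; 8-pt CRC from 100 uM, half-log, 0.5% DMSO, n=2. Readout: CYP2E1 mRNA qRT-PCR vs ACTB/GAPDH/POLR2A; bidirectional fit vs DMSO.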

CYP4A11 (gene 1579) = assay: LTEA_HepaRG_CYP4A11: Life Technologies and Expression Analysis (LTEA) Assay for CYP4A11 using HepaRG (AID 2283486)
Procedure, shortened: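 HepaRG, 48 h chem exposure, 8 conc (100 uM top, half-log), 0.5% DMSO vehicle; qRT-PCR readout, housekeeping-gene normalized; bidirectional curve fit vs DMSO baseline.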

[1] = read-out: Cytochrome P450 3A4 (Homo sapiens) (UniProt P08684); assay: LTEA_HepaRG_CYP3A4: Life Technologies and Expression Analysis (LTEA) Assay for CYP3A4 using HepaRG (AID 2283487)
Procedure, shortened: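 In a human hepatic line (HepaRG), duplicate wells were treated 48 h with up to 100 uM chemical in half-log dilutions. Endpoint: CYP3A4 mRNA induction or loss relative to 0.5% DMSO vehicle, by qRT-PCR.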

[2] = read-out: DNA damage-inducible transcript 3 (DDIT3), DDIT3 (gene 1649); assay: LTEA_HepaRG_DDIT3: Life Technologies and Expression Analysis (LTEA) Assay for DNA damage-inducible transcript 3 (DDIT3) using HepaRG (AID 2283488)
Procedure, shortened: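 HepaRG plated 48 h, switched to serum-free induction medium, dosed 48 h (100 uM top, half-log, 8 pts, 0.5% DMSO, n=2); RNA isolated; DDIT3 by qRT-PCR; bidirectional curve fit vs DMSO.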

[3] = read-out: Pro-epidermal growth factor (Homo sapiens) (UniProt P01133); assay: LTEA_HepaRG_EGF: Life Technologies and Expression Analysis (LTEA) Assay for Epidermal growth factor (EGF) using HepaRG (AID 2283489)
Procedure, shortened: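 HepaRG, 48 h dosing, 100 uM top, half-log x8, 0.5% DMSO. Readout: TaqMan qRT-PCR (Fluidigm array), housekeeping-normalized. Gain or loss of signal fit vs DMSO.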

[4] = read-out: Early growth response protein 1 (EGR1) transcription factor, EGR1 (gene 1958); assay: LTEA_HepaRG_EGR1: Life Technologies and Expression Analysis (LTEA) Assay for Early growth response protein 1 (EGR1) transcription factor using HepaRG (AID 2283490)
Procedure, shortened: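 Differentiated human HepaRG cells in serum-free induction medium were exposed in duplicate for 48 h to eight concentrations (top 100 uM, half-log steps) in 0.5% DMSO. EGR1 mRNA was quantified by qRT-PCR, normalized to ACTB, GAPDH and POLR2A, and fitted bidirectionally versus DMSO.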

[5] = read-out: Ezrin (EZR), EZR (gene 7430); assay: LTEA_HepaRG_EZR: Life Technologies and Expression Analysis (LTEA) Assay for Ezrin (EZR) using HepaRG (AID 2283491)
Procedure, shortened: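 Gain or loss of EZR mRNA is scored relative to 0.5% DMSO in human HepaRG cultures treated 48 h with test chemicals in duplicate, eight half-log concentrations from 100 uM.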

[6] = read-out: Cytochrome P450 3A7 (Homo sapiens) (UniProt P24462); assay: LTEA_HepaRG_CYP3A7: Life Technologies and Expression Analysis (LTEA) Assay for CYP3A7 using HepaRG (AID 2283492)
Procedure, shortened: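 Human HepaRG liver cells, 48 h post-plating, switched to serum-free induction medium and exposed in duplicate for 48 h. Dosing: 100 uM top, half-log dilutions, 8 points, 0.5% DMSO vehicle. Read-out: CYP3A7 mRNA, gain or loss fitted against DMSO baseline.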

CYP3A5 (gene 1577) = assay: LTEA_HepaRG_CYP3A5: Life Technologies and Expression Analysis (LTEA) Assay for CYP3A5 using HepaRG (AID 2283493)
Procedure, shortened: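 HepaRG plated 48 h, switched to serum-free induction medium, chemicals added 48 h (max 100 uM, half-log, 0.5% DMSO). RNA isolated; CYP3A5 by TaqMan qRT-PCR. Gain/loss vs DMSO.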

[7] = read-out: Fatty Acid-Binding Protein 1 (FABP1), FABP1 (gene 2168); assay: LTEA_HepaRG_FABP1: Life Technologies and Expression Analysis (LTEA) Assay for Fatty Acid-Binding Protein 1 (FABP1) using HepaRG (AID 2283494)
Procedure, shortened: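 Differentiated human HepaRG cells were exposed in duplicate for 48 h in serum-free induction medium to 8-point half-log concentration series topping at 100 uM in 0.5% DMSO. FABP1 mRNA measured by TaqMan qRT-PCR, normalized to ACTB/GAPDH/POLR2A; bidirectional fit versus DMSO.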

[8] = read-out: Cytochrome P450 4A22 (Homo sapiens) (UniProt Q5TCH4); assay: LTEA_HepaRG_CYP4A22: Life Technologies and Expression Analysis (LTEA) Assay for Cytochrome P450 4A22 (CYP4A22) using HepaRG (AID 2283495)
Procedure, shortened: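 Readout is CYP4A22 transcript induction or loss, quantified by qRT-PCR and normalized to ACTB, GAPDH and POLR2A. Human HepaRG cells receive test chemicals for 48 h at eight half-log concentrations from 100 uM in 0.5% DMSO.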

[9] = read-out: Cytochrome P450 7A1 (Homo sapiens) (UniProt P22680); assay: LTEA_HepaRG_CYP7A1: Life Technologies and Expression Analysis (LTEA) Assay for Cytochrome P450 7A1 (CYP7A1) using HepaRG (AID 2283496)
Procedure, shortened: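 HepaRG cells plated 48 h, then switched to serum-free induction medium and exposed in duplicate for 48 h to 8-point half-log series from 100 uM in 0.5% DMSO. CYP7A1 mRNA by qRT-PCR (TaqMan), normalized to ACTB/GAPDH/POLR2A; bidirectional fit versus DMSO.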

[10] = read-out: Glutathione S-Transferase (GSTA2), GSTA2 (gene 2939); assay: LTEA_HepaRG_GSTA2: Life Technologies and Expression Analysis (LTEA) Assay for Glutathione S-Transferase (GSTA2) using HepaRG (AID 2283497)
Procedure, shortened: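 Human HepaRG cells, plated 48 h, then exposed in serum-free induction medium for 48 h to eight half-log concentrations up to 100 uM in 0.5% DMSO, duplicate. GSTA2 mRNA by qRT-PCR, normalized to ACTB/GAPDH/POLR2A; bidirectional fit versus DMSO.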

[11] = read-out: Glutamate-cysteine ligase catalytic (GCLC), GCLC (gene 2729); assay: LTEA_HepaRG_GCLC: Life Technologies and Expression Analysis (LTEA) Assay for Glutamate-cysteine ligase catalytic (GCLC) using HepaRG (AID 2283498)
Procedure, shortened: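 Differentiated human HepaRG cells, plated 48 h then switched to serum-free induction medium, were exposed in duplicate for 48 h to 8 half-log concentrations topping at 100 uM in 0.5% DMSO. GCLC mRNA was quantified by qRT-PCR against ACTB, GAPDH and POLR2A.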

[12] = read-out: growth arrest and DNA damage 45 (GADD45G), GADD45G (gene 10912); assay: LTEA_HepaRG_GADD45G: Life Technologies and Expression Analysis (LTEA) Assay for growth arrest and DNA damage 45 (GADD45G) using HepaRG (AID 2283499)
Procedure, shortened: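 Gain or loss of GADD45G mRNA, quantified by TaqMan qRT-PCR against three housekeeping genes, is fitted in both directions relative to 0.5% DMSO. Human HepaRG cultures receive test chemical for 48 h at up to 100 uM.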

[13] = read-out: Glutamate-cysteine ligase regulatory (GCLM), GCLM (gene 2730); assay: LTEA_HepaRG_GCLM: Life Technologies and Expression Analysis (LTEA) Assay for Glutamate-cysteine ligase regulatory (GCLM) using HepaRG (AID 2283500)
Procedure, shortened: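 Cells were plated, cultured 48 h, switched to serum-free induction medium, then dosed in duplicate for 48 h at eight half-log concentrations up to 100 uM. RNA was then profiled by qRT-PCR; gain or loss versus DMSO was fitted.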

[14] = read-out: Glutathione S-transferase M3 (GSTM3), GSTM3 (gene 2947); assay: LTEA_HepaRG_GSTM3: Life Technologies and Expression Analysis (LTEA) Assay for Glutathione S-transferase M3 (GSTM3) using HepaRG (AID 2283501)
Procedure, shortened: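 HepaRG, plated 48 h, then serum-free induction medium; test chemical 48 h, duplicate; 100 uM top, half-log x8, 0.5% DMSO. Read-out: GSTM3 mRNA (TaqMan qRT-PCR, Fluidigm array). Bidirectional fit vs DMSO.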

[15] = read-out: Heat shock 70 kDa protein 1 (HSPA1A), gene 3303; assay: LTEA_HepaRG_HSPA1A: Life Technologies and Expression Analysis (LTEA) Assay for Heat shock 70 kDa protein 1 (HSPA1A) using HepaRG (AID 2283502)
Procedure, shortened: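 Readout is HSPA1A transcript level by microfluidic qRT-PCR, normalized to three housekeeping genes and analysed for gain or loss of signal relative to 0.5% DMSO. Human HepaRG cultures received test chemicals for 48 h at up to 100 uM.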

[16] = read-out: Hypoxia-inducible factor 1-alpha (Homo sapiens) (UniProt Q16665); assay: LTEA_HepaRG_HIF1A: Life Technologies and Expression Analysis (LTEA) Assay for Hypoxia-inducible factor 1 (HIF1A) Trancription factor using HepaRG (AID 2283503)
Procedure, shortened: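 Differentiated HepaRG cells in serum-free induction medium exposed 48 h, in duplicate, to 8-point half-log series from 100 uM in 0.5% DMSO. HIF1A mRNA measured by TaqMan qRT-PCR, normalized to ACTB/GAPDH/POLR2A, fitted bidirectionally versus DMSO.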

[17] = read-out: 3-Hydroxy-3-Methylglutaryl-CoA Synthase 2 (HMGCS2), HMGCS2 (gene 3158); assay: LTEA_HepaRG_HMGCS2: Life Technologies and Expression Analysis (LTEA) Assay for 3-Hydroxy-3-Methylglutaryl-CoA Synthase 2 (HMGCS2) using HepaRG (AID 2283504)
Procedure, shortened: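 HepaRG, plated 48 h then switched to serum-free induction media; cmpd 8-pt, max 100 uM, 1/2-log, 0.5% DMSO, n=2, 48 h. HMGCS2 mRNA by Fluidigm TaqMan qRT-PCR, ACTB/GAPDH/POLR2A norm; bidirectional fit vs DMSO.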

Measured: AC50

Sequence of Cytochrome P450 3A7 (Homo sapiens) (P24462 whole entry, looked up): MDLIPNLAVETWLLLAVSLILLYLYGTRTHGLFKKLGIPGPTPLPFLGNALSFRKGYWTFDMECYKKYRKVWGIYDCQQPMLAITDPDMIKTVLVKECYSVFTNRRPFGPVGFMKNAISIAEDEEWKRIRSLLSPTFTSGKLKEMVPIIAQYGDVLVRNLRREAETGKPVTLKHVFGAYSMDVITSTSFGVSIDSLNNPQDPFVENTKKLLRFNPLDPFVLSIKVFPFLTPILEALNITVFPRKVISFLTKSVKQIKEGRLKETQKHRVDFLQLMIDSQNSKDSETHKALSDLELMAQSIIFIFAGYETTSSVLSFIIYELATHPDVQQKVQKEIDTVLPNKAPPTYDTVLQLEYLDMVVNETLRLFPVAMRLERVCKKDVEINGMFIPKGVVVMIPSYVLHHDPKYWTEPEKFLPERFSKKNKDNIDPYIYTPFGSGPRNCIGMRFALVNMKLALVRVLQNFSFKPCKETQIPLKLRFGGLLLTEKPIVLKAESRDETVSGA
Sequence of Cytochrome P450 3A4 (Homo sapiens) (P08684 whole entry, looked up): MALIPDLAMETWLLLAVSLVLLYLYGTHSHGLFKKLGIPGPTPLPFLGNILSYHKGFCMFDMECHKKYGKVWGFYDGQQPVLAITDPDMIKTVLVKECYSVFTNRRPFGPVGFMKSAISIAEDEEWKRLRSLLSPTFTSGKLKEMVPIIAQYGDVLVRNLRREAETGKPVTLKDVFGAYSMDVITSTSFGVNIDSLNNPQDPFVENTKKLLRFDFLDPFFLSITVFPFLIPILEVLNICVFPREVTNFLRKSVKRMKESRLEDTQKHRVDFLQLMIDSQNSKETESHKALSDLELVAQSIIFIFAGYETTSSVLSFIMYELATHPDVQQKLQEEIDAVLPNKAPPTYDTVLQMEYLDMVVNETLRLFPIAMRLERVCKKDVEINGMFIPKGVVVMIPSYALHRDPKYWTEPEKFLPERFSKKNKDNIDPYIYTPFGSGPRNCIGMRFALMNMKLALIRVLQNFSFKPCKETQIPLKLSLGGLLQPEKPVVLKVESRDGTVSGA
Sequence of Hypoxia-inducible factor 1-alpha (Homo sapiens) (Q16665 whole entry, looked up): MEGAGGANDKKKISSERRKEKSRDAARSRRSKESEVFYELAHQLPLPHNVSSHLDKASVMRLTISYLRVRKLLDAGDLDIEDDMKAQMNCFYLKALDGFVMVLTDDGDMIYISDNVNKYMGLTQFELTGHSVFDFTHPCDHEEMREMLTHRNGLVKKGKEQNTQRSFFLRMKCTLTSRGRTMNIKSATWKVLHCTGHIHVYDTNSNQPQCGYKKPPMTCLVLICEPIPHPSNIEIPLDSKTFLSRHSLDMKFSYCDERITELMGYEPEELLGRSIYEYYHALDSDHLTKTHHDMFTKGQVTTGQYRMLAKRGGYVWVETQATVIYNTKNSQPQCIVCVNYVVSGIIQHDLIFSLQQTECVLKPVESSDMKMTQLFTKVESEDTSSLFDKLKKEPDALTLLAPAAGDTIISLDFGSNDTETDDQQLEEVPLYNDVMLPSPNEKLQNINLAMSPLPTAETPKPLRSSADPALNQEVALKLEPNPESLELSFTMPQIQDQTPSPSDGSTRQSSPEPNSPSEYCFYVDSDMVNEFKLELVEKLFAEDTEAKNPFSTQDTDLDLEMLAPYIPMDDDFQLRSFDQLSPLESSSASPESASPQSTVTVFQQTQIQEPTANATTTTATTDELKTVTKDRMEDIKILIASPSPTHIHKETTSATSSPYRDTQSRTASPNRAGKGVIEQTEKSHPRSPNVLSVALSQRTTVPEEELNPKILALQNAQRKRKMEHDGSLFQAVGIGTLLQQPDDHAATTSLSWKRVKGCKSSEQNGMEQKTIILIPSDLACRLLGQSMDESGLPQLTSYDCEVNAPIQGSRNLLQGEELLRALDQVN

CC(C)CCCCCCCOC(=O)CCCCC(=O)OCCCCCCCC(C)C
inactive: all assays above

COc1ccc2sc(C(=O)Nc3nnn[nH]3)c(OC(C)C)c2c1
active: CYP2E1 (gene 1571) 91.6 µM | [2] 13.2 µM | [3] 22 µM | [4] 74.8 µM | [6] 87.2 µM | [7] 83.9 µM | [8] 1.17 µM | [9] 96.5 µM | [10] 50 µM | [12] 80.8 µM | [14] 76.2 µM | [15] 9.47 µM | [16] 72 µM | [17] 86.5 µM
inactive: CYP4A11 (gene 1579) | [1] | [5] | CYP3A5 (gene 1577) | [11] | [13]

Fc1ccccc1[C@@H](F)COC1CCC(Nc2ncnc3[nH]ncc23)CC1 (stereo not given in full)
inactive: [5] | CYP3A5 (gene 1577) | [13]
active: CYP2E1 (gene 1571) 12.7 µM | CYP4A11 (gene 1579) 40.1 µM | [1] 35.6 µM | [2] 28.9 µM | [3] 50 µM | [4] 14.3 µM | [6] 83.1 µM | [7] 64 µM | [8] 23 µM | [9] 77.1 µM | [10] 37.5 µM | [11] 50 µM | [12] 30 µM | [14] 65.2 µM | [15] 50 µM | [16] 33.1 µM | [17] 45.2 µM

CCOCCO
inactive: all assays above

COCCOCCOCCOC
inactive: all assays above

COc1ccc(-n2nc(C(F)F)cc2-c2ccc(S(C)=O)cc2)cc1 (stereo not given)
active: CYP2E1 (gene 1571) 25 µM | CYP4A11 (gene 1579) 68.8 µM | [1] 17.1 µM | [6] 19.3 µM | [8] 15.6 µM | [15] 43.5 µM
inactive: all other assays above
